uPA surface inh: inhibitors of cell surface uPA generation. AID 540303. cell surface uPA generation assay, qHTS. hit rate 0.31% among 330,000. Potency, µM (highest dose often 38.3 µM), without a hit: top-dose activity change, negative = inhibition, most hits filed as inhibitors; active means well fitted inhibition curve with a large enough effect; inconclusive means small, poorly fitted or top-dose-only effect; inactive means no such curve, though single readings can be large or run the other way; tested in mouse RAW 264.7 cells; further: potency means the concentration at half of the fitted maximal effect; nearly all actives have a fitted effect of over 55% in size
HT1080 IDH1KD tx: toxicity to HT-1080 IDH1 knockdown cells (counter line); HT-1080 IDH1 knockdown viability, ATP luminescence, 48 h; Potency, µM (top dose mostly 46.1 µM), for inactives: at the highest dose activity, negative = toxicity, usual class: cytotoxic; hit rate 2% among 360,000; AID 686971;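 further: potency means the concentration at half of the fitted maximal effect; 0% = DMSO wells and -100% = cell-free medium wells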
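% activity derives from luminescence (CellTiter-Glo), normalised to DMSO and no-cell wells. HT-1080-IDH1KD cells, 750/well, had 48 h compound exposure at 37 °C.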
HT1080NT lethal: kills 2HG-producing HT-1080-NT fibrosarcoma cells. HT-1080-NT fibrosarcoma viability, CellTiter-Glo ATP luminescence, 48 h. Potency, µM (highest dose often 46.1 µM), without a hit: at the highest dose activity, negative = less viability, actives largely listed as cytotoxic. hit rate 1.6% among 360,000;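 further: NT is the 2HG producing partner of a matched IDH1 knockdown line; potency means the concentration at half of the fitted maximal effect; 0% = DMSO-treated cells and -100% = media-only wells without cells; nearly all actives have a fitted effect of over 55% in size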
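HT-1080-NT; 750 cells/well; 5% FBS RPMI; 48 h compound, 37 degrees C; CellTiter-Glo luminescence; curve fitting and curve-class assignment.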
DT40 TDP1 CPT: growth inhibition of DT40 Tdp1-/-;hTDP1 cells with camptothecin (screen for TDP1 inhibitors). hit rate 12% among 420,000. Potency, µM (series often up to 46.2 µM), for inactives: at the highest dose activity change, negative = growth inhibition, usual class: inhibitors. chicken DT40 Tdp1-/-;hTDP1 cells + 20 nM CPT, ATP luminescence, 48 h; further: potency means the concentration at half of the fitted maximal effect; nearly all actives have a fitted effect of over 55% in size
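Chicken DT40 Tdp1-/- cells complemented with human TDP1, 400 cells/well, exposed to compounds plus 20 nM camptothecin for at least 48 h at 37 C; viability read as ATP content by CellTiter-Glo luminescence.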
DT40 TDP1 no CPT: qHTS for Inhibitors of human tyrosyl-DNA phosphodiesterase 1 (TDP1): qHTS in cells in absence of CPT | AID 686978, 2013 | DT40 Tdp1-/- hTDP1 cells, no CPT, ATP luminescence, 48 h | Potency, µM (series often up to 46.2 µM), without a hit: at the highest dose activity change, negative = growth inhibition, hits mostly inhibitors | hit rate 15% among 420,000; further: potency means the concentration at half of the fitted maximal effect; nearly all actives have a fitted effect of over 55% in size
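Readout: luminescence from CellTiter-Glo after 30 min in the dark at RT. Cells: DT40 Tdp1-/- with stable hTDP1, 400/well. Exposure: compounds alone, ≥48 hr, 37 °C.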
IL1B secr inh: inflammasome signaling inhibition, IL-1 beta readout; activity change, % at 57.5 µM; THP-1 LPS/ATP IL-1B secretion, AlphaLISA, 16 h; stronger effect = lower value; hit rate 4.7% among 360,000; in the data active means activity change below about -50%; inconclusive means mostly about -30% to -49%
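Secreted IL-1B measured by AlphaLISA bead assay after 16 h compound exposure of THP-1 cells; compounds (final up to 57.5 uM) added 1 h before LPS (250 ng/mL) and ATP (1.25 mM) stimulation; lower signal means less secretion.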
The depositor's hits bear a star; [ ] = another dose, or the depositor's remark. An excerpt weighted towards active compounds, which were near 19% of everything screened. Unless noted, the call rests on the fitted dose curve; in most records, active means well fitted curve in the direction sought with a large enough effect; inconclusive means small, poorly fitted or top-dose-only effect, or another doubt; inactive means no such curve, though single readings can be large; an effect the other way counts as inactive or inconclusive. Unless noted, on the % scale 0 is the no-effect control and ±100 the full control effect.

For CCOC(=O)c1c(C)c(C(=O)NCc2cccnc2)c(C)n1CC the results were HT1080 IDH1KD tx -6%, HT1080NT lethal 6%, DT40 TDP1 CPT 0%, DT40 TDP1 no CPT -10% and IL1B secr inh 7.
`COc1ccc(S(=O)(=O)N2CCC(C(=O)NC(C)c3ccccc3)CC2)cc1` (stereo not drawn) gave DT40 TDP1 CPT -1% and DT40 TDP1 no CPT inconclusive.
Screening CCn1cc(S(=O)(=O)c2ccc(C)cc2)c(=O)c2cc(F)c(N3CCCCCC3)cc21 returned DT40 TDP1 CPT 16µM* and DT40 TDP1 no CPT 18µM*.
Screening CC(=O)C1=C(C)NC(SCC(=O)c2ccc(Cl)cc2Cl)=C(C#N)C1c1ccco1 (stereo not drawn) returned uPA surface inh inconclusive, HT1080 IDH1KD tx inconclusive, HT1080NT lethal inconclusive, DT40 TDP1 CPT inconclusive, DT40 TDP1 no CPT inconclusive and IL1B secr inh -54*.
`Cn1c(O)c(C2=c3ccccc3=NC2=O)[nH]c1=S` gave uPA surface inh 8%, HT1080 IDH1KD tx -9%, HT1080NT lethal -9%, DT40 TDP1 CPT -20%, DT40 TDP1 no CPT -23% and IL1B secr inh 10.
`O=C(O)[C@H]1CCCN1` gave DT40 TDP1 CPT 12% and DT40 TDP1 no CPT -18%.
For CC(C(=O)Nc1ccccc1-c1ccccc1)N1CCN(C(=O)c2ccccc2)CC1 (stereo not drawn) the results were uPA surface inh -2%, HT1080 IDH1KD tx 1%, HT1080NT lethal 0%, DT40 TDP1 CPT inconclusive, DT40 TDP1 no CPT 26µM* and IL1B secr inh 38.
`CCN(Cc1ccccc1)C(=O)c1cc2ccc3cccnc3c2[nH]1` gave DT40 TDP1 CPT inconclusive and DT40 TDP1 no CPT 18µM*.
`CCS(=O)(=O)Nc1ccc(C2=NN(C(=O)c3ccco3)C(c3ccco3)C2)cc1` (stereo not drawn) gave uPA surface inh inconclusive, HT1080 IDH1KD tx 16µM*, HT1080NT lethal inconclusive, DT40 TDP1 CPT 4.6µM*, DT40 TDP1 no CPT 4.1µM* and IL1B secr inh -4.
For COc1ccccc1NC(=O)c1cc2c(=O)oc3ccc(C)cc3c2s1 the results were DT40 TDP1 CPT -6% and DT40 TDP1 no CPT inconclusive.
O=C(Nc1ccccc1)c1ccc2nc(-c3ccco3)c(-c3ccco3)nc2c1 was read as HT1080 IDH1KD tx inconclusive, HT1080NT lethal inconclusive, DT40 TDP1 CPT 21µM*, DT40 TDP1 no CPT 23µM* and IL1B secr inh inconclusive.
For CCn1cc(C(=O)O)c(=O)c2cc(F)c(N/N=C/c3ccccc3[N+](=O)[O-])cc21 the results were uPA surface inh 1%, HT1080 IDH1KD tx -28%, HT1080NT lethal -16%, DT40 TDP1 CPT 4.1µM*, DT40 TDP1 no CPT 16µM* and IL1B secr inh 9.
`O=S(=O)(c1ccc(Cl)nc1)N1CCN(c2ncccn2)CC1` gave uPA surface inh 2%, HT1080 IDH1KD tx 6%, HT1080NT lethal 3%, DT40 TDP1 CPT -10%, DT40 TDP1 no CPT 5% and IL1B secr inh -14.
For CCCn1c2ccccc2c2cnn(CC(=O)NC3CCN(Cc4ccccc4)CC3)c(=O)c21 the results were uPA surface inh 2%, HT1080 IDH1KD tx 7%, HT1080NT lethal -1%, DT40 TDP1 CPT 16µM*, DT40 TDP1 no CPT inconclusive and IL1B secr inh inconclusive.
O=C(C1CCN(S(=O)(=O)c2cccc3nonc23)CC1)N1CCN(c2ccc(F)cc2)CC1 was read as DT40 TDP1 CPT 21µM* and DT40 TDP1 no CPT 12µM*.
For COc1ccc(NC(=O)C2=Cc3ccccc3OC2)cc1 the results were uPA surface inh -10%, HT1080 IDH1KD tx 26%, HT1080NT lethal -13%, DT40 TDP1 CPT -12%, DT40 TDP1 no CPT inconclusive and IL1B secr inh -51*.
For Cc1cc(-c2nc3ncccc3o2)ccc1NC(=S)NC(=O)C(C)C the results were uPA surface inh -1%, HT1080 IDH1KD tx 15%, HT1080NT lethal 11%, DT40 TDP1 CPT 2%, DT40 TDP1 no CPT -21% and IL1B secr inh 0.
For N#Cc1ccc(NS(=O)(=O)c2ccc(-c3cnc(C4CC4)o3)cc2)cc1 the results were DT40 TDP1 CPT 18µM* and DT40 TDP1 no CPT inconclusive.
Screening COc1cccc(C(=O)COC(=O)CCC(=O)NC2CCCCC2)c1 returned uPA surface inh 2%, HT1080 IDH1KD tx 6%, HT1080NT lethal 13%, DT40 TDP1 CPT -10%, DT40 TDP1 no CPT inconclusive and IL1B secr inh 12.
`COc1ccc(CCNC(=O)c2c(C)oc3ncn(C)c(=O)c23)c(OC)c1` gave DT40 TDP1 CPT -1% and DT40 TDP1 no CPT -6%.
Screening CC(=O)c1ccc(F)c(-c2cc(C)cc3c2OC(CNC(=O)C(C)n2nc(C)cc2C)C3)c1 (stereo not drawn) returned DT40 TDP1 CPT 0%[9.04 µM] and DT40 TDP1 no CPT -20%.
For C=C(C)Cn1c(SCC#N)nc2ccccc2c1=O the results were uPA surface inh -9%, HT1080 IDH1KD tx -4%, HT1080NT lethal -4%, DT40 TDP1 CPT -5%, DT40 TDP1 no CPT -20% and IL1B secr inh -3.
`CC1(C(=O)Nc2cccc(C#N)c2)CCN1C(=O)C/C=C/c1ccccc1` (stereo not drawn) gave HT1080 IDH1KD tx -3%, HT1080NT lethal -1%, DT40 TDP1 CPT inconclusive, DT40 TDP1 no CPT inconclusive and IL1B secr inh -8.
Screening COc1ccc(N2CCN(C(=O)c3ccncc3)CC2)cc1 returned HT1080 IDH1KD tx -1%, HT1080NT lethal 5%, DT40 TDP1 CPT -24%, DT40 TDP1 no CPT -20% and IL1B secr inh 5.
Screening CCNC(=S)N/N=C/c1cccc(OCc2c(F)cccc2Cl)c1 returned uPA surface inh -6%, HT1080 IDH1KD tx -15%, HT1080NT lethal -16%, DT40 TDP1 CPT inconclusive, DT40 TDP1 no CPT 16µM* and IL1B secr inh 0.
Screening CCc1nc(C)cn1S(=O)(=O)c1ccc(Cl)c(Cl)c1Cl returned uPA surface inh -4%, HT1080 IDH1KD tx -16%, HT1080NT lethal -19%, DT40 TDP1 CPT 18µM*, DT40 TDP1 no CPT 21µM* and IL1B secr inh -25.
